CYP2C9 inh = inhibitors of human CYP2C9; P11712; CYP2C9 Supersomes, luciferin-H conversion, luminescence; inhibition, % at 5 µM; 96,000 compounds, 20% hits; AID 777;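 active = blocking of liver enzyme CYP2C9 beyond about 50% at 5 µM, limit read from the data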
MRP resist rev = MRP-mediated drug resistance reversal; H69AR cells + 2 uM doxorubicin, CellTiter-Glo, 72 h; differential viability (reversal), % at 10 µM; 85,000 compounds, 0.04% hits;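 active = viability drop by adding the cancer drug above about 55%, with treated viability meeting a 40% cutoff, limit read from the data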;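 note: larger differential means the compound sensitizes cells more to doxorubicin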
CYP2C19 activ = increases human CYP2C19 enzyme activity; AID 1025; recombinant CYP2C19, luciferin-H EGE luminescence; active compounds read high; 0 = fully inhibited enzyme, 1 = untreated enzyme; P33261; 96,000 tested, under 10 active; activation factor at 5 µM;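 active = activation factor of at least 2 at 5 µM in the primary screen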
Target sequence (P33261 whole entry, looked up): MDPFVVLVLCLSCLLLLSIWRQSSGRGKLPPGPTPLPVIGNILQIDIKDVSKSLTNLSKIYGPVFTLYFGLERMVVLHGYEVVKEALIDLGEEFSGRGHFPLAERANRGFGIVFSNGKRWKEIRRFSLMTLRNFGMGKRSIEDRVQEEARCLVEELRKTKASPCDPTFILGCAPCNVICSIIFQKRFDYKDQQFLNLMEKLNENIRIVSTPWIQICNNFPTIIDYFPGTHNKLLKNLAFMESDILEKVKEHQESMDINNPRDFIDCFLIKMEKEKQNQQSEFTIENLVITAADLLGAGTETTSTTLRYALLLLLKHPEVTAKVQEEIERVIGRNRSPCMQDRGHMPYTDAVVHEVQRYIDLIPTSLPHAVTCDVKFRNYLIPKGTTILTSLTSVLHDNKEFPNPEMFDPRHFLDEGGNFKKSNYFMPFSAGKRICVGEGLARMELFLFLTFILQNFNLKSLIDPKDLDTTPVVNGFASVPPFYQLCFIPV
MRP1 act = activates MRP-1; H69AR cells + doxorubicin, viability rescue, CellTiter-Glo; viability increase, % at 10 µM; 140,000 compounds, 0.61% hits;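 active = viability gain under doxorubicin at or above a set limit, the compound median plus 3 SD, cut at about 4.7% in these data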;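 note: MRP-1 overexpressing cells given doxorubicin 25 µM after compound pretreatment; 18-22 h compound pretreatment then 72 h with doxorubicin before readout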
CYP2C9 act = increases human cytochrome P450 2C9 activity. P11712. recombinant CYP2C9, luciferin-H conversion, luminescence; active compounds read high; factor 1 = untreated enzyme, 0 = blocked. activation factor at 5 µM. 96,000 compounds, 1.4% hits;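 active = activation factor of 2 or more for CYP2C9 at a 5 µM dose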
CYP2C19 inh = human CYP2C19 inhibition | AID 778 | inhibition, % at 5 µM | CYP2C19 Supersomes, luciferin-H EGE luminescence, 30 min | 96,000 compounds, 21% hits | P33261;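 active = CYP2C19 inhibition above a set limit at 5 µM in the primary screen, cut at about 50% in these data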
Of the large screens only hits and unclear results are named; the others gave an inactive call. In the library only some 21% were active in any assay of this set; here they are far more common.

Fc1ccc(NCc2nnc(SCc3nnc(-c4ccccc4)o3)n2CC2CCCO2)cc1 (stereo unspecified)	none
O=[N+]([O-])c1ccc(OC/C=C2\Oc3ccc([N+](=O)[O-])cc3C2N2CCOCC2)cc1 (stereo unspecified)	CYP2C19 inh 71 (no result: MRP resist rev)
CN1CCN(c2ccc(S(=O)(=O)N3CCCCC3)cc2NC(=O)c2ccc(F)cc2F)CC1	none (no result: CYP2C9 inh, MRP resist rev, CYP2C19 activ, CYP2C9 act, CYP2C19 inh)
Cc1cccc(N2C(=O)CCC2=O)n1	none (no result: CYP2C9 inh, MRP resist rev, CYP2C19 activ, CYP2C9 act, CYP2C19 inh)
Fc1ccccc1CSc1nncn1NC/C=C/c1ccccc1	CYP2C19 inh 52.8 (no result: MRP resist rev)
CCOc1ccc(C(=O)COc2ccc(NC(C)=O)cc2)cc1	none
O=C(CS(=O)(=O)Cc1ccccc1)Nc1nc2ccccc2s1	CYP2C9 inh 54.7, CYP2C19 inh 54.2
Cc1ccc(CN2C(=O)CCC2C(=O)NCc2ccco2)cc1 (stereo unspecified)	none
Cc1nn(-c2ccccc2)c(=S)c2ccccc12	none (no result: CYP2C9 inh, MRP resist rev, CYP2C19 activ, CYP2C9 act, CYP2C19 inh)
COc1ccccc1N(CC(=O)Nc1ccc2c(c1)OCO2)S(=O)(=O)c1ccccc1	CYP2C9 inh 100.3, CYP2C19 inh 80.2
COc1ccc2cc(CN(Cc3ccco3)Cc3nnnn3C3CCCCC3)c(=O)[nH]c2c1	CYP2C9 inh 87, CYP2C19 inh 84
COC(=O)c1[nH]c2ccc(C)cc2c1NC(=O)CN1CCN(c2ccccc2)CC1	CYP2C9 inh 75, CYP2C19 inh 90
CCCCC(=O)N1CCCC(c2nc3c(nnn3Cc3cc(C)ccc3C)c(=O)[nH]2)C1 (stereo unspecified)	CYP2C9 inh 87, CYP2C19 inh 67
CC(C)O/C(=N\S(=O)(=O)c1ccc(Cl)cc1)c1ccccc1	CYP2C9 inh 95, CYP2C19 inh 95
Cc1ccc(Sc2nc(C)cc(C)c2S(C)(=O)=O)cc1	CYP2C9 inh 63.6 (no result: MRP resist rev)
Cc1cc(C)nc(SCc2nnc(SCC(=O)Nc3cc(C(F)(F)F)ccc3Cl)o2)n1	CYP2C9 act 2, CYP2C19 inh 80
N/C(Cc1cccs1)=N\OC(=O)COc1ccc(Cl)cc1Cl	none
COC(=O)COc1ccc(S(=O)(=O)N2CCc3ccccc3C2)cc1	CYP2C9 act 2, CYP2C19 inh 66.1
Cc1nn(-c2nc(-c3ccco3)cc(C(F)(F)F)n2)c(C)c1Br	CYP2C9 inh 52
CCOC(=O)C1C(=O)C=C(c2ccc(NS(C)(=O)=O)cc2)CC1c1ccco1 (stereo unspecified)	CYP2C9 inh 75
O=C(Nc1ccc(Cl)cc1)c1cc2nc(-c3ccco3)cc(C(F)(F)F)n2n1	CYP2C9 inh 71 (no result: MRP resist rev)
Cc1ccc(N=c2sc(C)c(C)n2C)cc1	none (no result: CYP2C9 inh, MRP resist rev, CYP2C19 activ, CYP2C9 act, CYP2C19 inh)
Nc1nc(SCC(=O)NCCCO)nc2sc3c(c12)CCC3	none
Cc1cc(NC(=O)c2cc3ncc(Br)cn3n2)no1	none
CC(=O)N1c2ccccc2N(Cc2ccc(C)cc2C)C(=O)C1(C)C	CYP2C9 inh 81, CYP2C19 inh 95
Cn1cc(Br)c(C(=O)NNC(=O)c2ccc(Cl)cc2)n1	MRP1 act 6.4 (no result: CYP2C9 inh, MRP resist rev, CYP2C19 activ, CYP2C9 act, CYP2C19 inh)
CC1CC(C)CN(C(=O)C(NS(=O)(=O)c2ccc(Br)s2)c2ccccc2)C1 (stereo unspecified)	none (no result: CYP2C9 inh, MRP resist rev, CYP2C19 activ, CYP2C9 act, CYP2C19 inh)
CCOc1cc(S(=O)(=O)NCc2ccccn2)ccc1Cl	none (no result: CYP2C9 inh, CYP2C19 activ, CYP2C9 act, CYP2C19 inh)
CCS(=O)(=O)N1Cc2ccccc2CC1C(=O)N1CCN(c2ccccc2)CC1 (stereo unspecified)	none
Cc1cccc(N2CCN(CC(=O)Nc3ccccc3[N+](=O)[O-])CC2)c1C	CYP2C9 inh 67 (no result: MRP resist rev)
COc1ccc(-n2ncc3c(NCc4ccco4)ncnc32)cc1	none
Cc1ccc2c(c1)nnn2C1CCN(S(=O)(=O)c2ccc(C(=O)N3C(C)CCCC3C)cc2)CC1 (stereo unspecified)	CYP2C19 inh 77
CCCNCc1cc(OC)c(OCC(=O)NCCc2ccccc2)cc1Br	none (no result: CYP2C9 inh, MRP resist rev, CYP2C19 activ, CYP2C9 act, CYP2C19 inh)
COc1ccc(NC(=O)/C(C#N)=C\C=C\c2ccco2)cc1	none (no result: CYP2C9 inh, MRP resist rev, CYP2C19 activ, CYP2C9 act, CYP2C19 inh)
Cc1ccc(C(=O)CC2(O)C(=O)N(Cc3ccccc3)c3ccccc32)o1 (stereo unspecified)	none
CC(=O)c1ccc(NC(=O)C2CCCN2S(=O)(=O)c2ccc(C)cc2)cc1 (stereo unspecified)	none
COc1ccccc1Cn1c(=O)c2ccccc2n2c(SCC(=O)N3CCCCC3)nnc12	none (no result: CYP2C9 inh, CYP2C19 activ, CYP2C9 act, CYP2C19 inh)
COc1ccccc1CCNC(=O)/C(=C/c1cccnc1)NC(=O)c1ccccc1	none (no result: CYP2C9 inh, MRP resist rev, CYP2C19 activ, CYP2C9 act, CYP2C19 inh)
COC(=O)C1=C2SC(C)C(=O)N2C(N)=C(C#N)C1c1cc(OC)c(OC)c(OC)c1 (stereo unspecified)	none
c1ccc(Oc2ccc(-n3cnnn3)cc2)cc1	CYP2C19 inh 82.1

Source: PubChem BioAssay
